Laboratory results taken from PubChem BioAssay AID1662 (Broad Institute, 2009).
Among all 300,000 compounds or so, about 4,000 (1.3%) were called active. This excerpt belongs to a sample that is enriched for actives. Unmarked numbers belong to inactive results.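 The calls were made as follows: active = mean replicate score, as percent of positive control median, at least 50; inconclusive = mean below 50 but one replicate at or above 50; inactive = mean and every replicate below 50.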

Test: S. pyogenes SKKanGAS growth inhibitors in kanamycin, primary screen, streptokinase expression inhibitor project, SKKanGAS strain, BacTiter-Glo luminescence (AID 1662);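 also: strain carries kanamycin resistance gene driven by streptokinase promoter and grows in 40 µg/ml kanamycin; loss of luminescence reflects streptokinase promoter inhibition or plain growth inhibition; 0% = median of DMSO wells and 100% = positive control at its reference dose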
Settings: 6 h, at 7.5 µM, hits give high values

Row | SMILES | inhibition
1 | O=C(N/N=C/c1c(O)n(C2CC2)c(=S)[nH]c1=O)c1ccccc1 | -1.33%
2 | CCCCCn1c(=O)c(C(=O)NCc2ccccc2)c(O)c2ccccc21 | 86% (active)
3 | CC1(C)C(c2ccccc2)=NC(c2cccnc2)=[N+]1[O-] | -22%
4 | COC(=O)C1=C(c2cc3ccccc3o2)C[C@@H]2CC[C@H]1N2C(=O)NC1CCCCC1 | 7.09%
5 | O=c1[nH]c(=O)n(Cc2ccccc2)c(O)c1/C=N/Nc1c(F)c(F)c(F)c(F)c1F | 6.55%
6 | O=[N+]([O-])c1ccc(C2C3C(c4ccccc4)=NC4(CCCCC4)N32)cc1 (stereo not given) | 4.96%
7 | CCCCCCCCCCCCn1ccc(=N)cc1 | 93.3% (active)
8 | Cc1cccc(NC(=O)OC2CN3CCC2CC3)c1 (stereo not given) | 0.418%
9 | CCOP(=S)(OCC)SCOC(=O)NCC(=O)OC | 3.28%
10 | O=C(N/N=C/c1c(O)n(Cc2ccccc2)c(=O)[nH]c1=O)c1ccccc1 | 56.7% (active)
11 | COC(=O)N(c1ccc(OC)cc1)P1(=S)OCCC(C)O1 (stereo not given) | -2.38%
12 | COc1ccccc1OC(=O)c1ccc(C)c(S(=O)(=O)N2CCOCC2)c1 | 3.63%
13 | CCCCn1c(=O)c(C(=O)Nc2ccccc2Cl)c(O)c2ccccc21 | -1.86%
14 | O=C(Cc1ccccc1)N1CCN(C2CCCCCC2)CC1 | 4.36%
15 | CCCCCn1c(=O)c(C(=O)NCc2ccccn2)c(O)c2ccccc21 | 6.78%
